Test results as given in PubChem BioAssay (Tox21).
“And” between values parts separate entries of the source, which are not always exact repeats. Identical values can stand only once. Inconclusive results are not listed. A call without a number means that no potency is given here. The source holds several records for some structures; these can differ, active in one and inactive in another. The source made the active and inactive calls. Unless noted, calls come from the whole dose curve; as a rule, active = well fitted curve in the direction sought with a large enough effect in the repeat runs; inconclusive = weak or mixed curves; inactive = no such curve, though single readings can be large; an effect the other way counts as inactive or inconclusive.

Tests used:
[1] = qHTS assay to identify small molecule antagonists of the thyroid receptor (TR) signaling pathway (AID 743065); note: nearly all actives have a fitted effect of over 55% in size; note: potency is the fitted concentration of half-maximal effect; for activity, negative = inhibition: series mostly up to about 70 µM
Procedure, shortened: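 GH3.TRE-Luc rat pituitary cells (two TREs driving luciferase) were dosed with compound, then stimulated with 1 nM T3 (final) for 23.5 h at 37 C. ONE-Glo luminescence was the read-out, with CellTiter-Fluor fluorescence as the cytotoxicity counter-screen.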

[2] = system: thyroid hormone receptor (rat, GH3 cells); assay: qHTS assay to identify small molecule agonists of the thyroid receptor (TR) signaling pathway (AID 743066; calls by dose curve; note: potency is the fitted concentration of half-maximal effect)
[3] = target: Estrogen receptor (Homo sapiens) (UniProt P03372); assay: qHTS assay to identify small molecule antagonists of the estrogen receptor alpha (ER-alpha) signaling pathway (AID 743069; active = well fitted curve in the direction sought with a large enough effect in the signal ratio in the repeat runs, not every such curve was filed as active; the % refers to the signal ratio)
Chain of Estrogen receptor (Homo sapiens) (P03372 whole entry, looked up): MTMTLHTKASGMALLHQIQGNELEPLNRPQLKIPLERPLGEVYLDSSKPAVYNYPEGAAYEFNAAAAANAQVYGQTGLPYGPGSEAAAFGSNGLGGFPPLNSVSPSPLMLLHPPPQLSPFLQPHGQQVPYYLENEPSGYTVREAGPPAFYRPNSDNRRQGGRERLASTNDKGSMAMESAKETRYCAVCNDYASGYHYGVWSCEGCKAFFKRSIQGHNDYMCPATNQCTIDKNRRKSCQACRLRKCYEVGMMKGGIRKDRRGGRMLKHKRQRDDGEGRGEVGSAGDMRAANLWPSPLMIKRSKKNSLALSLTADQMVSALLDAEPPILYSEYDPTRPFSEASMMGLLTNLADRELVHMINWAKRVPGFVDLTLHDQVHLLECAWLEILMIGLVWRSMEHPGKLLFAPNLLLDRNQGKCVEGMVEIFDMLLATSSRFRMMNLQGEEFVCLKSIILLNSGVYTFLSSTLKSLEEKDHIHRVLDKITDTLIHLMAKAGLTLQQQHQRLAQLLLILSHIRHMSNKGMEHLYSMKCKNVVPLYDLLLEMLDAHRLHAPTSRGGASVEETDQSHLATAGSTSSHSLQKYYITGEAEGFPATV
Procedure, shortened: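 Beta-lactamase FRET fluorescence is read after 2 hr at room temperature with LiveBLAzer B/G substrate. Before that, ER-alpha-bla HEK293 cells sit 4 hr after plating, then receive compound plus 17beta-estradiol and incubate 18 hr at 37C.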

[4] = qHTS assay to identify small molecule antagonists of the estrogen receptor alpha (ER-alpha) signaling pathway - cell viability counter screen (AID 743074; calls by dose curve;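 note: HEK293 cells carrying ER-alpha-UAS-bla reporter stimulated with 17beta-estradiol; nearly all actives have a fitted effect of over 45% in size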; note: potency is the fitted concentration of half-maximal effect)
[5] = target: Estrogen receptor (Homo sapiens) (UniProt P03372); assay: qHTS assay to identify small molecule agonists of the estrogen receptor alpha (ER-alpha) signaling pathway (AID 743075; calls by dose curve;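 note: HEK293 GripTite cells with ER-alpha and UAS-driven beta-lactamase reporter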)
[6] = target: Estrogen receptor (Homo sapiens) (UniProt P03372); assay: qHTS assay to identify small molecule agonists of the estrogen receptor alpha (ER-alpha) signaling pathway using the BG1 cell line (AID 743079); note: nearly all actives have a fitted effect of over 20% in size; note: potency is the fitted concentration of half-maximal effect
[7] = qHTS assay to identify small molecule antagonists of the estrogen receptor alpha (ER-alpha) signaling pathway using the BG1 cell line (AID 743080; calls by dose curve;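 note: BG1 cells stimulated with 17beta-estradiol alongside compound; series mostly up to about 70 µM; nearly all actives have a fitted effect of over 25% in size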)
Procedure, shortened: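 Luminescence from a 4×ERE-luciferase reporter in BG1-Luc-4E2 cells served as read-out. Cells, pre-cultured 5 days in stripped-serum phenol-red-free medium, were exposed to compound with 17beta-estradiol co-stimulation for 21.5 h at 37 C.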

[8] = qHTS assay to identify small molecule antagonists of the estrogen receptor alpha (ER-alpha) signaling pathway using the BG1 cell line - cell viability counter screen (AID 743081);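 note: compound given together with 17beta-estradiol as the ER stimulus; nearly all actives have a fitted effect of over 45% in size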; note: potency is the fitted concentration of half-maximal effect
Aromatase (Homo sapiens) = Aromatase (Homo sapiens) (UniProt P11511); assay: qHTS assay to identify aromatase inhibitors (AID 743083); note: nearly all actives have a fitted effect of over 55% in size; note: potency is the fitted concentration of half-maximal effect; for activity, negative = inhibition: series mostly up to about 70 µM
Chain of Aromatase (Homo sapiens) (P11511 whole entry, looked up): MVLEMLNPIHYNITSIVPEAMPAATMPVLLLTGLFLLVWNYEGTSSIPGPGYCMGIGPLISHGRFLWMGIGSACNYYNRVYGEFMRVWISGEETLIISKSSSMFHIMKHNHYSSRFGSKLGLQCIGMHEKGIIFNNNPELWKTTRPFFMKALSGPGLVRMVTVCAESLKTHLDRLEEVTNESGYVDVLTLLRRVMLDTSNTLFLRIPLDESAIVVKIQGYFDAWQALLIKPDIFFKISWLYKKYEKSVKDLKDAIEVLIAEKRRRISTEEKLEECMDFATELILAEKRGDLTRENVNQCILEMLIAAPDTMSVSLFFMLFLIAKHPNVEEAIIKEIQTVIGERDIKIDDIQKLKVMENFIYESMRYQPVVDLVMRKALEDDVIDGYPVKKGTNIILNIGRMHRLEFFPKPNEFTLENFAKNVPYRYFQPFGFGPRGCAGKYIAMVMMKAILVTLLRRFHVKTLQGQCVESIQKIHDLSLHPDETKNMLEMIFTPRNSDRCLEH

[9] = qHTS assay to identify aromatase inhibitors - cell viability counter screen (AID 743084);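 note: cells stimulated with testosterone during compound exposure; nearly all actives have a fitted effect of over 55% in size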; note: potency is the fitted concentration of half-maximal effect

Row | SMILES | Potency [1] | Potency [2] | Potency [3] | Potency [4] | Potency [5] | Potency [6] | Potency [7] | Potency [8] | Potency (Aromatase (Homo sapiens)) | Potency [9] | activation [2] | activity, negative = inhibition [3] | activity, negative = cytotoxicity [4] | activation [5]
1 | O=CNNC=O | inactive | inactive | inactive | inactive | inactive | inactive | inactive | inactive | inactive | inactive |  |  |  | 
2 | COC(C)(C)OC | inactive | inactive | inactive | inactive | inactive | inactive | inactive | inactive | inactive | inactive |  |  |  | 
3 | O=C(CCS)OCC(COC(=O)CCS)(COC(=O)CCS)COC(=O)CCS | inactive | inactive | inactive | inactive | inactive | inactive | inactive | inactive | inactive |  |  |  |  | 
4 | Cc1ccc(NC(=O)N(C)C)cc1NC(=O)N(C)C | inactive | inactive | inactive | inactive | inactive | inactive | inactive | inactive | inactive | inactive |  |  |  | 
5 | CC[C@H]1OC(=O)[C@H](C)[C@@H](O[C@H]2C[C@@](C)(OC)[C@@H](O)[C@H](C)O2)[C@H](C)[C@@H](O[C@@H]2O[C@H](C)C[C@H](N(C)C)[C@H]2O)[C@](C)(O)C[C@@H](C)/C(=N\OCOCCOC)[C@H](C)[C@@H](O)[C@]1(C)O | inactive | inactive | inactive | inactive | inactive | inactive | inactive | inactive and 18.1 µM (active) | inactive | inactive and 10.2 µM (active) |  |  |  | 
6 | O=C(O)CCS | inactive | inactive | inactive | inactive | inactive | inactive | inactive | inactive | inactive | inactive |  |  |  | 
7 | CCN(CC)C(=O)/C(C#N)=C/c1cc(O)c(O)c([N+](=O)[O-])c1 | inactive | inactive | inactive | inactive | inactive | inactive | inactive | inactive | inactive |  |  |  |  | 
8 | CCC(CO)(CO)CO | inactive | inactive | inactive | inactive | inactive | inactive | inactive | inactive | inactive | inactive |  |  |  | 
9 | Cc1ccc(Nc2c(F)cccc2Cl)c(CC(=O)O)c1 | inactive | inactive | inactive | inactive | inactive | inactive | inactive | inactive | inactive | inactive |  |  |  | 
10 | COC(=O)CC(C(C)=O)C(=O)OC (stereo not given) | inactive | inactive | inactive | inactive | inactive | inactive | inactive | inactive | inactive | inactive |  |  |  | 
11 | CCN(CC)CCNC(=O)c1cc(Cl)c(N)cc1OC | inactive | inactive | inactive | inactive | inactive | inactive | inactive | inactive | inactive | inactive |  |  |  | 
12 | COc1ccc(-c2cc(C(F)F)nn2-c2ccc(S(N)(=O)=O)cc2)cc1F | inactive | inactive | inactive | inactive | inactive | inactive | inactive | inactive | inactive | inactive |  |  |  | 
13 | O=C(O)c1cccc(Oc2ccccc2)c1 | inactive | inactive | inactive | inactive | inactive | inactive | inactive | inactive | inactive |  |  |  |  | 
14 | O=c1[nH]c2cc(C(F)(F)F)c(N3CCOCC3)cc2n(CP(=O)(O)O)c1=O | inactive | inactive | inactive | inactive | inactive | inactive | inactive | inactive | inactive | inactive |  |  |  | 
15 | O=P(O)(O)Oc1ccccc1 | inactive | inactive | inactive | inactive | inactive | inactive | inactive | inactive | inactive | inactive |  |  |  | 
16 | CC1C(C)(C)C2=C(C(=O)CCC2)C1(C)C (stereo not given) | inactive | inactive | inactive | inactive | inactive | inactive | inactive | inactive | inactive | inactive |  |  |  | 
17 | O=C(O)c1cccc(C[C@@H]2COc3ccc(OCc4nc5cc(F)ccc5s4)cc3[C@@H]2O)c1 | inactive | inactive | inactive | inactive | inactive | inactive | inactive | inactive | inactive | inactive |  |  |  | 
18 | CC[C@H]1OC(=O)[C@H](C)[C@@H](O[C@H]2C[C@@](C)(OC)[C@@H](O)[C@H](C)O2)[C@H](C)[C@@H](O[C@@H]2O[C@H](C)C[C@H](N(C)C)[C@H]2O)[C@](C)(O)C[C@@H](C)CN(C)[C@H](C)[C@@H](O)[C@]1(C)O | 29.8 µM (active) and 36.1 µM (active) | inactive | inactive | inactive | inactive | inactive | inactive | inactive | inactive | inactive |  |  |  | 
19 | CC1CCCC(=O)C1=O (stereo not given) | inactive | inactive | inactive | inactive | inactive | inactive | inactive | inactive | inactive | inactive |  |  |  | 
20 | CC(=O)NNC(C)=O | inactive | inactive | inactive | inactive | inactive | inactive | inactive | inactive | inactive | inactive |  |  |  | 
21 | CC1=CC[C@@H]2C[C@H]1C2(C)C | inactive |  |  |  |  | inactive | inactive | inactive | inactive | inactive | 0.116% [at 18 µM] (inactive) | 12.8% [at 15 µM] (inactive) | -16.5% [at 15 µM] (inactive) | -0.944% [at 14.9 µM] (inactive)
22 | NC(=O)CCCCC(N)=O | inactive | inactive | inactive | inactive | inactive | inactive | inactive | inactive | inactive | inactive |  |  |  | 
23 | CNc1c2c(nn1C)CCCC2 | inactive | inactive | inactive | inactive | inactive | inactive | inactive | inactive | inactive | inactive |  |  |  | 
24 | O=C(O)CO | inactive | inactive | inactive | inactive | inactive | inactive | inactive | inactive | inactive | inactive |  |  |  | 

Row | SMILES | Potency [1] | Potency [2] | Potency [3] | Potency [4] | Potency [5] | Potency [6] | Potency [7] | Potency [8] | Potency (Aromatase (Homo sapiens)) | Potency [9] | activation [2] | activity, negative = inhibition [3] | activity, negative = cytotoxicity [4] | activation [5]
25 | C=CC(=O)NC(C)C | inactive | inactive | inactive | inactive | inactive | inactive | inactive | inactive | inactive | inactive |  |  |  | 
26 | COc1ccc(CCN(C)CCCN2CCc3cc(OC)c(OC)cc3CC2=O)cc1OC | inactive | inactive | inactive | inactive | inactive | inactive | inactive | inactive | inactive | inactive |  |  |  | 
27 | CC(C)C(=O)OCCOc1ccccc1 | inactive | inactive | inactive | inactive | inactive | inactive | inactive | inactive | inactive | inactive |  |  |  | 
28 | Cc1cccc2sc(N)nc12 | inactive | inactive | inactive | inactive | inactive | inactive | inactive | inactive | inactive | inactive |  |  |  | 
29 | CC(C)c1ccc(C#N)cc1 | inactive | inactive | inactive | inactive | inactive | inactive | inactive | inactive | inactive | inactive |  |  |  | 
30 | COC(=O)c1sccc1S(N)(=O)=O | inactive | inactive | inactive | inactive | inactive | inactive | inactive | inactive | inactive | inactive |  |  |  | 
31 | COc1ccc2nc(S(=O)Cc3ncc(C)c(OC)c3C)[nH]c2c1 (stereo not given) | inactive | inactive | inactive | inactive | inactive | inactive | inactive | inactive | inactive | inactive |  |  |  | 
32 | CC(C)(C)NCC(O)COc1cccc2c1C[C@H](O)[C@H](O)C2 (stereo not given in full) | inactive | inactive | inactive | inactive | inactive | inactive | inactive | inactive | inactive | inactive |  |  |  | 
33 | COc1cc(NS(=O)(=O)c2ccc(N)cc2)nc(C)n1 | inactive | inactive | inactive | inactive | inactive | inactive | inactive | inactive | inactive | inactive |  |  |  | 
34 | COc1cc(NCc2ccc3nc(N)nc(N)c3c2C)cc(OC)c1OC | 668 nM (active) | inactive | inactive | 0.213 µM (active) | inactive | inactive |  |  |  |  |  |  |  | 
35 | c1ccc(CCCc2ccncc2)cc1 | inactive | inactive | inactive | inactive | inactive | inactive | inactive | inactive | 30.6 µM (active) | inactive |  |  |  | 
36 | C=CCOC(=O)COCCC(C)C | inactive | inactive | inactive | inactive | inactive | inactive | inactive | inactive | inactive |  |  |  |  | 
37 | CC(C)(C)S | inactive | inactive | inactive | inactive | inactive | inactive | inactive | inactive | inactive | inactive |  |  |  | 
38 | CC(C)C(O)C(C)(C)CO (stereo not given) | inactive | inactive | inactive | inactive | inactive | inactive | inactive | inactive | inactive | inactive |  |  |  | 
39 | O=C(O)CNC(=O)c1ccccc1I | inactive | inactive | inactive | inactive | inactive | inactive | inactive | inactive | inactive | inactive |  |  |  | 
40 | C/C(C=O)=C\c1ccccc1 | inactive | inactive | inactive | inactive | inactive | inactive |  | inactive | inactive | inactive |  |  |  | 
41 | CC(=O)OCCC(C)CC(C)(C)C (stereo not given) | inactive | 24.3 µM (active) | inactive | inactive | inactive | inactive | inactive | inactive | inactive | inactive |  |  |  | 
42 | [Cl][Nd]([Cl])[Cl] | inactive | inactive | inactive | inactive | inactive | inactive | inactive | inactive | inactive | inactive |  |  |  | 
43 | C=C(C)C(=O)OCCC(F)(F)C(F)(F)C(F)(F)C(F)(F)C(F)(F)C(F)(F)F | inactive | inactive | inactive | inactive | inactive | inactive | inactive | inactive | inactive | inactive |  |  |  | 
44 | COc1ccc(C2C(=O)c3ccccc3C2=O)cc1 | inactive | inactive | inactive | inactive | inactive | 23.7 µM (active) | inactive | inactive | inactive | inactive |  |  |  | 
45 | CCC(CO)(CO)[N+](=O)[O-] | inactive | inactive | inactive | inactive | inactive | inactive | inactive | inactive | inactive | inactive |  |  |  | 
46 | BrC(Br)C(Br)Br | inactive | inactive | inactive | inactive | inactive | inactive | inactive | inactive | inactive | inactive |  |  |  | 
47 | Cc1ccc2c(c1)CCCN2 | inactive | inactive | inactive | inactive | inactive | inactive |  | inactive | inactive | inactive |  |  |  | 
48 | CCCCC(CC)COS(=O)(=O)O (stereo not given) | inactive | inactive | inactive | inactive | inactive | inactive | inactive | inactive | inactive | inactive |  |  |  | 
